The nature of assay [1]: Nuclear factor erythroid 2-related factor 2/antioxidant responsive element (Nrf2/ARE) small molecule agonists: qHTS cell viability counter screen in human keratinocytes (AID 1919968; active = well fitted curve in the direction sought with a large enough effect in the repeat runs; an effect the other way counts as inactive or inconclusive; note: nearly all actives have a fitted effect of over 55% in size; note: potency is the fitted concentration of half-maximal effect). Summed up:
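Cells of the KeratinoSens line were plated at 1,500 per well and left for 5 h before compound transfer from DMSO stocks. After a 23 h incubation (37 C, 5% CO2), CellTiter-Fluor was added. Signal was taken as fluorescence intensity 1 h later.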

A short description of assay [2]: Nuclear factor erythroid 2-related factor 2/antioxidant responsive element (Nrf2/ARE) small molecule agonists: luciferase reporter gene qHTS assay in human keratinocytes (AID 1919969). Note: nearly all actives have a fitted effect of over 35% in size. Note: potency is the fitted concentration of half-maximal effect. A general note: Reporter assays use an easily measured gene product as a stand-in for the process of interest.
Assay [3] has as its target Gonadotropin-releasing hormone receptor (Homo sapiens) (UniProt P30968). In words: Human gonadotropin-releasing hormone receptor (GnRHR) small molecule agonists, calcium flux assay in GnRHR-HEK293 cells (AID 1920063). Note: nearly all actives have a fitted effect of over 35% in size. Summed up:
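Compounds dissolved in DMSO are pin-transferred onto dye-loaded GnRHR-HEK293 cells, which were seeded 18 h before at 37 C/5% CO2. Calcium signal is read as fluorescence intensity at 1 s intervals for 3 min.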
For orientation: Calcium assays in cells follow changes in intracellular calcium, usually with a dye or a luminescent sensor.

The target in assay [4] is KiSS-1 receptor (Homo sapiens) (UniProt Q969F8). In words: Human kisspeptin (KISS1R) small molecule agonists, calcium flux assay in KISS1R-HEK293 cells (AID 1920064; active = well fitted curve in the direction sought with a large enough effect in the repeat runs; an effect the other way counts as inactive or inconclusive). The gist of the method: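 Cell line: HEK293, stable human KISS1R. Dye loading 1 h at 37 C after 18 h culture. Read: kinetic fluorescence, 480/540 nm, 3 min at 1 s intervals.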
A short description of assay [5]: G protein-coupled receptor (GPCR) small molecule agonists, calcium flux assay: HEK293 wild type cell line counter screen (AID 1920065). The gist of the method:
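Tox21 10K compounds, 15 concentrations each in triplicate, pin-transferred in DMSO onto dye-loaded cells; kinetic read at 480/540 nm for 3 min, 1 s intervals.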

Assay [6] is described as follows: p53 small molecule agonists, cell-based qHTS assay with human liver microsomes (AID 1963577).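 Note: p53 response element beta-lactamase reporter cells with liver microsomes plus NADPH.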 Summed up:
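HLM-supplemented p53RE-bla reporter assay: 16 h compound exposure at 37 C, microsomes and NADPH each 0.5 mg/mL final, read by fluorescence intensity.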

Assay [7] can be described thus: p53 small molecule agonists, cell-based qHTS assay with rat liver microsomes (AID 1963578). The gist of the method:
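Quantitative HTS of the Tox21 10K library: p53RE-bla cells, rat liver microsomes plus NADPH at 0.5 mg/mL final each, 16 h at 37 C, beta-lactamase fluorescence detection.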
(In general: In qHTS, concentration-response curves come from the screen itself.)

Assay [8] is described as follows: p53 small molecule agonists, cell-based qHTS assay with rat liver microsomes: qHTS cell viability counter screen (AID 1963580). Note: nearly all actives have a fitted effect of over 45% in size. Summed up: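 Luminescent ATP readout (CellTiter-Glo, 30 min at room temperature) reports viability of p53RE-bla HCT-116 cells after 16 h at 37 C with test compounds under metabolic activation by rat liver microsomes and NADPH at 0.5 mg/mL final each.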

A short description of assay [9]: p53 small molecule agonists, cell-based qHTS assay: qHTS cell viability counter screen (AID 1963581). Note: nearly all actives have a fitted effect of over 45% in size. Summed up: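 ATP content measured by luminescence in HCT-116 p53RE-bla cells treated 16 h at 37 C, same wells as the reporter screen.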
A short description of assay [10]: p53 small molecule agonists, cell-based qHTS assay (AID 1963582; active = well fitted activation curve with a large enough effect in the signal ratio in the repeat runs, not every such curve was filed as active; the % refers to the signal ratio). Summed up:
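16 h compound exposure (37 C) of p53 response element–bla cells, preceded by 5 h recovery at 37 C/5% CO2; read-out via LiveBLAzer B/G FRET substrate, 2 h RT, fluorescence intensity.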

Assay [11] has as its target 5-hydroxytryptamine receptor 2A (Homo sapiens) (UniProt P28223). In words: 5-hydroxytryptamine receptor 2A (HTR2A) small molecule antagonists, cell-based qHTS assay (AID 1963586). Note: nearly all actives have a fitted effect of over 45% in size. Summed up:
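CHO cells stably expressing human HTR2A were plated for 18 h at 37 C, then loaded with calcium dye for 1 h. Compounds were preincubated 5 min at room temperature before DOI (4 nM solution) was added. Kinetic fluorescence was read for 3 min.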

Assay [12] deals with Muscarinic acetylcholine receptor M1 (Homo sapiens) (UniProt P11229). In words: Cholinergic receptor muscarinic 1 (CHRM1) small molecule antagonists, cell-based qHTS assay (AID 1963588). Note: nearly all actives have a fitted effect of over 40% in size. The gist of the method:
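Compounds were tested at 15 concentrations in three independent runs. Dye-loaded CHRM1-CHO cells were exposed 5 min at room temperature before stimulation by acetylcholine added at 50nM. Intracellular calcium was read kinetically on FDSS for 3 min.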

Assay [13] shares this target. In words: Cholinergic receptor muscarinic 1 (CHRM1) small molecule agonists, cell-based qHTS assay (AID 1963589). Note: nearly all actives have a fitted effect of over 35% in size. Summed up: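 Homogeneous fluorescence calcium flux, agonist mode. Human M1-expressing CHO cells; compound dosed at 15 concentrations, three independent runs; signal sampled every 1 sec.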
Assay [14] in a line: cAMP Responsive Elements (CRE) small molecule agonists, cell-based qHTS assay (AID 1963590). Note: potency is the fitted concentration of half-maximal effect. Summed up:
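HEK 293T cells stably bearing CRE-bla were plated at 2,000 cells per well and rested 18 h. Compounds, positive controls or DMSO were added for 3 h at 37 C. LiveBLAzer B/G substrate was then loaded for 2 h at room temperature.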

Assay [15] in a line: cAMP Responsive Elements (CRE) small molecule antagonists, cell-based qHTS assay (AID 1963591; active = well fitted inhibition curve with a large enough effect in the signal ratio in the repeat runs, not every such curve was filed as active; the % refers to the signal ratio). Summed up:
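First, CRE-bla HEK293T cells settled 18 h at 37 C. Next, compound and 0.25 uM final NKH477 were applied for 3 h. Last, LiveBLAzer B/G substrate was loaded for 2 h at room temperature.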

The target in assay [16] is Beta-2 adrenergic receptor (Homo sapiens) (UniProt P07550). In words: Adrenergic beta2 receptor (ADRB2) small molecule antagonists, cell-based qHTS assay (AID 1963592). For activity change, negative = inhibition: series mostly up to about 92 µM. Note: nearly all actives have a fitted effect of over 50% in size. Note: potency is the fitted concentration of half-maximal effect. The gist of the method: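 Assay format: CHO-ADRB2 cells, 18-20hr seeding at 37C/5% CO2, then compound plus 1nM isoproterenol agonist mix for 0.5hr RT. Homogeneous time-resolved fluorescence cAMP detection after 1hr, expressed as 665/615 nm ratio.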

Assay [17] deals with D(2) dopamine receptor (Homo sapiens) (UniProt P14416). In words: Dopamine D2 receptor (DRD2) small molecule agonists, cell-based qHTS assay (AID 1963594). Note: nearly all actives have a fitted effect of over 35% in size. Note: potency is the fitted concentration of half-maximal effect. Summed up: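 HEK293 cells stably expressing DRD2 were cultured 24 h at 37 C, then given Ro20-1724 (0.1 mM final) and compounds for 10 min at room temperature. NKH477 (200nM) was then added for 30 min. cAMP was read by HTRF.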

For assay [18] the target is unchanged. In words: Dopamine D2 receptor (DRD2) small molecule antagonists, cell-based qHTS assay (AID 1963595; active = well fitted inhibition curve with a large enough effect in the signal ratio in the repeat runs, with a control signal flat; the % refers to the signal ratio). Summed up: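 DRD2-HEK293; 0.1 mM Ro20-1724; cpd 10 min RT; NKH477 200 nM + quinpirole 12 nM, 30 min RT; HTRF cAMP (cAMP-d2/anti-cAMP cryptate), 665/620 nm ratio after 1 h.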
The target in assay [19] is 5-hydroxytryptamine receptor 2A (Homo sapiens) (UniProt P28223). In words: 5-hydroxytryptamine receptor 2A (HTR2A) small molecule agonists, cell-based qHTS assay (AID 1963587). Note: nearly all actives have a fitted effect of over 30% in size. Note: potency is the fitted concentration of half-maximal effect. Summed up:
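HTR2A-CHO cells, plated 18 h at 37 C/5% CO2, dye-loaded 1 h at 37 C; compounds in DMSO added by pin tool (agonist mode). Intracellular calcium flux read as kinetic fluorescence on FDSS over 2 min at 1 s intervals.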

Unmarked numbers belong to inactive results. Inconclusive results are not listed. Active and inactive are the calls of the source. Unless noted, calls come from the whole dose curve.
% is set by controls: 0 for no effect and ±100 for the full control effect.

Chain of KiSS-1 receptor (Homo sapiens) (Q969F8 whole entry, looked up): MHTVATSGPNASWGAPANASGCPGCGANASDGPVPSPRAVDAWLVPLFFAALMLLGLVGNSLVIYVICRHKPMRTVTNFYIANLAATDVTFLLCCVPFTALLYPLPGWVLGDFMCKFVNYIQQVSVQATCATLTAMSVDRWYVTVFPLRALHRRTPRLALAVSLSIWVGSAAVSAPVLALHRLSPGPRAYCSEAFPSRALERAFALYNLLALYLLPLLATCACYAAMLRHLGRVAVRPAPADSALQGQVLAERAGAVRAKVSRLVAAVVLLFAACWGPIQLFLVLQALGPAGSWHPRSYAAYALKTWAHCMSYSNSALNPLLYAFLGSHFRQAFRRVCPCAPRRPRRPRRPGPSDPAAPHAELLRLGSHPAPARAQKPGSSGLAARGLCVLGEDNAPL
Chain of Gonadotropin-releasing hormone receptor (Homo sapiens) (P30968 whole entry, looked up): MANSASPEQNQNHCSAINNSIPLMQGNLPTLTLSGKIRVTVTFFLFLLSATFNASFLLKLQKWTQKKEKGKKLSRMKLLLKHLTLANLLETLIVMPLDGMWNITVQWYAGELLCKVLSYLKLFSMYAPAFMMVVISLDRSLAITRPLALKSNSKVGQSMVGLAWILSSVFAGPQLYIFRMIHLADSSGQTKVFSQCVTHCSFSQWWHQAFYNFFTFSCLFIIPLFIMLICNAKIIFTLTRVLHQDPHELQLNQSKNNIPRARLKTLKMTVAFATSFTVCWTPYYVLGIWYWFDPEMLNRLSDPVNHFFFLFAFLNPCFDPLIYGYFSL
Chain of Muscarinic acetylcholine receptor M1 (Homo sapiens) (P11229 whole entry, looked up): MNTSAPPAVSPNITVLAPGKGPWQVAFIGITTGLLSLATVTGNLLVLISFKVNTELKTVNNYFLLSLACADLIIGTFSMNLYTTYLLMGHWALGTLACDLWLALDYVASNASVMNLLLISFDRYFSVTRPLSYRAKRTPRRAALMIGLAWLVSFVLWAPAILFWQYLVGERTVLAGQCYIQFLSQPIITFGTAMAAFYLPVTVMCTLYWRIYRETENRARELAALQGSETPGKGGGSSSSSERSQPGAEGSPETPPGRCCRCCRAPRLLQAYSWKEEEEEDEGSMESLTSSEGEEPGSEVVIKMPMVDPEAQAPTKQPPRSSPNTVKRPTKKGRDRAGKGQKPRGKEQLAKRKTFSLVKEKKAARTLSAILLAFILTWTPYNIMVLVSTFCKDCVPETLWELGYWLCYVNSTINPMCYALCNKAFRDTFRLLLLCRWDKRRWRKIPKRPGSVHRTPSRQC
Chain of Beta-2 adrenergic receptor (Homo sapiens) (P07550 whole entry, looked up): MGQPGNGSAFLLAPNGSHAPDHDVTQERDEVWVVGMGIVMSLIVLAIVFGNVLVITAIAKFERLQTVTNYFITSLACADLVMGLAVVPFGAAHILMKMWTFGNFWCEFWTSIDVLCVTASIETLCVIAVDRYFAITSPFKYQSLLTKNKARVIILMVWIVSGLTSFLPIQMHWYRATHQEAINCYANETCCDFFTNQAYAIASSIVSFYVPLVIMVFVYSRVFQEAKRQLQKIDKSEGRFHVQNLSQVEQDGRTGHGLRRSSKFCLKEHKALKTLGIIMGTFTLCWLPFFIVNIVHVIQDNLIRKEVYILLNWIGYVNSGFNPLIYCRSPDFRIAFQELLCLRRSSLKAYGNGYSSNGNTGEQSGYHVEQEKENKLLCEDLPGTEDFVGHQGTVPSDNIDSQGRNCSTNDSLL
Chain of D(2) dopamine receptor (Homo sapiens) (P14416 whole entry, looked up): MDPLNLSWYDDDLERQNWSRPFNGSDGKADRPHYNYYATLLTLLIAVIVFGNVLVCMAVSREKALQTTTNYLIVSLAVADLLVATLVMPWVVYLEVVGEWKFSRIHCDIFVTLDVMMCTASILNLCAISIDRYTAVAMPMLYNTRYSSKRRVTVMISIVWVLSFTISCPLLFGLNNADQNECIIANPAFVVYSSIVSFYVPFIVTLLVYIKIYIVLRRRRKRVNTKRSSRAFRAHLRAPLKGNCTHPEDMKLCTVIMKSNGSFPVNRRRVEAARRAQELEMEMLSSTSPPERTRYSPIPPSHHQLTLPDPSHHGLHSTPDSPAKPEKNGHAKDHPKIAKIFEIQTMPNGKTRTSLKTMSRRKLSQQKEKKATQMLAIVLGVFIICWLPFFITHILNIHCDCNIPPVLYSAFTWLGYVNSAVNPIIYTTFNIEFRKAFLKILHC
Chain of 5-hydroxytryptamine receptor 2A (Homo sapiens) (P28223 whole entry, looked up): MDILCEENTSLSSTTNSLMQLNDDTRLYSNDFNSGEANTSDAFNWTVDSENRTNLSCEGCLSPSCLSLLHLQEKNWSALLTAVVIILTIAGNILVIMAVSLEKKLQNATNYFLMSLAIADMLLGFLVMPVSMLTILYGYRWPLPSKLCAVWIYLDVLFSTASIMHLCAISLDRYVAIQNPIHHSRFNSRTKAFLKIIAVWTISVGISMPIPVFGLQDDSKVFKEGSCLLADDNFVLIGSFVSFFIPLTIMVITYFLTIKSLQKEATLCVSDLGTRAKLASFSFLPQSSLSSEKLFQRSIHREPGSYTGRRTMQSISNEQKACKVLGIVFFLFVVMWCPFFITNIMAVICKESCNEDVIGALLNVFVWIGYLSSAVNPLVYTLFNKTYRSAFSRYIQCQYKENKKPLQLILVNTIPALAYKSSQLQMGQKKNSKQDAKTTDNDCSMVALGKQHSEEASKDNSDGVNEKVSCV

As to `OCCN(CCO)c1cccc(Cl)c1`, the Potency result in [1], in assay [2], in assay [3], in assay [6], in assay [7] and in assay [8] was “inactive” in each case. The Potency result in assay [9], in [10], in [11], in assay [12], in assay [13] and in assay [14] was “inactive” throughout. Further, the Potency result in assay [15], in [16], in assay [17] and in assay [18] was “inactive” each time. Further, the result in assay [4] and in assay [5] was inactive.

Take `Nc1nc(Cl)nc2c1ncn2[C@@H]1O[C@H](CO)[C@@H](O)[C@@H]1F`: the Potency result in assay [1], in assay [2], in assay [3], in [6], in assay [7] and in assay [8] was “inactive” throughout. Also, the Potency entry in [9], in assay [11], in assay [19], in [12], in assay [13] and in assay [15] was “inactive” in each case. Also, the Potency result in assay [16] and in assay [18] was “inactive” in each case. Further, the result in assay [4] and in [5] was inactive. Besides, the Potency was 29.8 µM (active) in assay [14] and 0.422 µM (active) in assay [17].

For `CCCCCCCCCCCCCCN(CCO)CCO`, the Potency in assay [1] is 27.3 µM (active); in assay [19] it was 21.9 µM (active). The Potency entry in assay [2], in assay [3], in assay [6], in assay [7], in assay [8] and in assay [9] was “inactive” in each case. Moreover, the Potency result in assay [11], in [16], in [17] and in assay [18] was “inactive” throughout. For the same molecule, the outcome in assay [4] and in assay [5] was inactive.

For `C=CC/C=C/C/C=C/C/C=C/C`, the Potency entry in assay [1], in [2], in [3], in [6], in assay [7] and in assay [8] was “inactive” throughout. Also, the Potency result in [10], in [11], in [19], in [12], in assay [13] and in [14] was “inactive” throughout. The Potency result in [15], in assay [16] and in assay [17] was “inactive” each time. Also, the outcome in [4] and in [5] was inactive.

In the case of `COc1cc2nc(N3CCN(C(=O)c4ccco4)CC3)nc(N)c2cc1OC`, the values for the activity change, negative = cytotoxicity in [1], in assay [8] and in assay [9] were -15.2% [at 19 µM], 0.442% [at 13.5 µM] and 24.1% [at 13.5 µM], respectively. In addition, the activity, positive = activation in [2] is -0.0377% [at 19 µM]. Besides, the activity change in assay [3] was -0.192% [at 11.8 µM, stronger effect = higher value]. For the same molecule, the activation was 1.31% [at 15.8 µM] in assay [4]; 0.594% [at 11.8 µM] in assay [5]; -0.142% [at 13.5 µM] in assay [6]; 0.86% [at 13.6 µM] in [7]; -0.578% [at 19 µM] in assay [14]; 10.2% [at 19 µM] in assay [17]. Moreover, the activity change, negative = inhibition was 4.27% [at 18.9 µM] in assay [15] and 1.94% [at 18.9 µM] in [18]. Besides, in assay [16], the Potency is 14.6 µM (active).

Turning to `CCC(=O)O[C@]1(C(=O)SCF)[C@H](C)C[C@H]2[C@@H]3C[C@H](F)C4=CC(=O)C=C[C@]4(C)[C@@]3(F)[C@@H](O)C[C@@]21C`, the Potency result in assay [1], in assay [2], in assay [3], in assay [6], in assay [7] and in assay [8] was “inactive” each time. In addition, the Potency result in assay [9], in [11], in assay [19], in assay [12], in [13] and in assay [16] was “inactive” in each case. Further, the Potency entry in assay [17] and in assay [18] was “inactive” in each case. Also, the outcome in [4] and in assay [5] was inactive.

Take `Cc1cc2c(s1)Nc1ccccc1N=C2N1CCN(C)CC1`: the Potency result in assay [1], in assay [2], in assay [3], in [6], in [7] and in assay [8] was “inactive” throughout. Moreover, the Potency result in assay [10], in [14] and in assay [15] was “inactive” throughout. Moreover, the outcome in [4] and in assay [5] was inactive.

In the case of `CC(=O)Oc1ccc(C2(c3ccc(OC(C)=O)cc3)C(=O)Nc3ccccc32)cc1`, the Potency result in assay [1], in assay [3], in [6], in assay [7], in [8] and in [9] was “inactive” throughout. Besides, the Potency entry in [11], in assay [12], in assay [13], in [14], in assay [16] and in assay [17] was “inactive” throughout. Moreover, the Potency entry in assay [18] was “inactive”. Further, the Potency in assay [2] is 0.266 µM (active). The outcome in [4] and in assay [5] was inactive.

For the origin of these results see PubChem BioAssay (Tox21).
